For 20 compounds, inhibition results are on record in PubChem BioAssay AID1945 (The Scripps Research Institute Molecular Screening Center, 2009).

The term inhibition denotes the relative decrease from the control value, in per cent.

Among all 1,600 compounds or so, about 65 (4%) were called active. No stated cut-off is given here; in the data, active means inhibition above about 37%; inactive means the rest. Not all results are given here.

The nature of the assay: DNA intercalator displacement agents – biochemical, FID fluorescence, triplicate, artefact control for HCV NS3 helicase inhibitor project (AID 1945).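 Further: 0% = vehicle and 100% = reference compound; higher means more displacement of ethidium bromide from the DNA hairpin.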 The following applies: DNA fluorescent intercalator displacement, at 7.9 µM, active compounds read high.
Take `COc1cc(C2C(C(=O)c3ccco3)=C(O)C(=O)N2c2cc(C)on2)ccc1OCc1ccccc1` (stereo not given): the inhibition is -1.69% (inactive). As to `NS(=O)(=O)c1ccc(-c2ccc(/C=C3\SC(=O)NC3=O)o2)cc1`, the inhibition is 1.16% (inactive).

Consider `CSc1c(SCc2ccccc2)cnn(Cc2ccccc2)c1=O`, for which the inhibition is -16.1% (inactive). On to `CCC1C/C(=C/c2cccs2)C(=O)/C(=C/c2cccs2)C1` (stereo not given), for which the inhibition is -0.49% (inactive).

For the compound `CC(=O)Nc1ccc(Nc2c3ccccc3nc3ccccc23)cc1`, the inhibition was 79.8% (active). Turning to `Cc1ccc(SC(CC(=O)c2ccc(C(C)(C)C)cc2)C(=O)O)cc1` (stereo not given), the inhibition is -10.2% (inactive).

Take `CS(=O)(=O)c1ccc2c(c1)SC1=NC(=O)/C(=C/c3ccco3)C(=N)N12`: the inhibition was -2.29% (inactive). Regarding `O=C(CCCN1C(=O)/C(=C\c2ccco2)SC1=S)Nc1cccc2ccccc12`, the inhibition was 6.79% (inactive).

In the case of `CN(C)c1ccc(N/C=C/C(=O)C(F)(F)F)cc1`, the inhibition is 17.8% (inactive). `COc1ccccc1C1/C(=C(/O)c2ccc(OC(C)C)cc2)C(=O)C(=O)N1c1cc(C)on1` (stereo not given): the inhibition was -26.4% (inactive).

Consider `Cc1ccc(/C=C/C(=O)Nc2ccc([N+](=O)[O-])c(NC(=O)/C=C/c3ccc(C)o3)c2)o1`, for which the inhibition is 33.4% (inactive). `CC(Oc1ccccc1)C(=O)Nc1oc(-c2ccco2)c(-c2ccco2)c1C#N` (stereo not given): the inhibition was 13.9% (inactive). The result for `S=C(NCCc1ccccc1)N1CCCCC1` reads -0.28% (inactive).

In the case of `O=C1N/C(=C/c2cccn2-c2ccccc2)C(=O)N1c1cccc(Cl)c1`, the inhibition was 12.2% (inactive). As to `COCCNC(=O)Nc1ccc2nc(-c3ccco3)c(-c3ccco3)nc2c1`, the inhibition is 18.2% (inactive).

For the compound `Brc1ccccc1C1Nc2cccc3cccc(c23)N1`, the inhibition is 12.8% (inactive). Regarding `O=c1c2c(-c3ccccc3)ccnc2[nH]n1-c1ccccc1`, the inhibition was 1.8% (inactive). For `CC(C)c1ccc(C2C(C(=O)c3ccco3)=C(O)C(=O)N2CC2CCCO2)cc1` (stereo not given) the value was -21.9% (inactive).

Turning to `Cc1ccc(C)c(-n2c(SCC(=O)O)nc3sc4c(c3c2=O)CCCC4)c1`, the inhibition was -27.8% (inactive).

Turning to `Cc1ccc(OCC(=O)c2cc(C)n(Cc3ccco3)c2C)c([N+](=O)[O-])n1`, the inhibition is -9.01% (inactive).
